# Measurements as given in publication PMC11062922 (Nature Chemical Biology, 2023).
# Columns and labels:
# Set-up in all cases: species or system human, MV4-11 + K-562 + COLO205 + SK-N-BE2 + OVCAR-8
# Details in all cases: read-out: apparent Kd; compound concentrations:100 nM and 1000 nM (sheet 'Samples'); n = 1
# ADCK1 = tested on: ADCK1
# AKT1 = tested on: AKT1
# ATR = tested on: ATR
# AURKA = tested on: AURKA
# BTK = tested on: BTK
# CDK9 = tested on: CDK9
# CLK1 = tested on: CLK1
# CLK4 = tested on: CLK4
# CSNK1A1 = tested on: CSNK1A1
# CSNK1E = tested on: CSNK1E
# CSNK1G1 = tested on: CSNK1G1
# CSNK1G3 = tested on: CSNK1G3
# DDX3X;DDX3Y = tested on: DDX3X;DDX3Y
# EPHB3 = tested on: EPHB3
# GRK6 = tested on: GRK6
# HSP90B1 = tested on: HSP90B1
# LYN = tested on: LYN
# MAP2K1 = tested on: MAP2K1
# MAP2K2 = tested on: MAP2K2
# MAPK1 = tested on: MAPK1
# MAPK3 = tested on: MAPK3
# MCM5 = tested on: MCM5
# MET = tested on: MET
# OPA1 = tested on: OPA1
# PHKG2 = tested on: PHKG2
# PI4KA = tested on: PI4KA
# PI4KB = tested on: PI4KB
# PIK3CA = tested on: PIK3CA
# PIK3CB = tested on: PIK3CB
# PIM1 = tested on: PIM1
# PIM3 = tested on: PIM3
# PRKACA = tested on: PRKACA
# PRKDC = tested on: PRKDC
# RAB14 = tested on: RAB14
# RAB5C = tested on: RAB5C
# RPS6KA3 = tested on: RPS6KA3
# RPS6KA6 = tested on: RPS6KA6
# SKIV2L2 = tested on: SKIV2L2
# SLC25A5 = tested on: SLC25A5
# T10 = tested on: T1, T10
# T1 construct: gene NAT10
# TBK1 = tested on: TBK1
# TEC = tested on: TEC
# ULK3 = tested on: ULK3
# VDAC3 = tested on: VDAC3
smiles,measurement,setting,value
Cc1cnc(Nc2ccc(F)cc2Cl)nc1-c1c[nH]c(C(=O)N[C@H](CO)c2cccc(Cl)c2)c1 [Vertex11e],potency estimated from few doses,ADCK1,1210 nM
same,potency estimated from few doses,AKT1,1200 nM
same,potency estimated from few doses,ATR,890 nM
same,potency estimated from few doses,AURKA,745 nM
same,potency estimated from few doses,BTK,880 nM
same,potency estimated from few doses,CDK9,1810 nM
same,potency estimated from few doses,CLK1,1150 nM
same,potency estimated from few doses,CLK4,1250 nM
same,potency estimated from few doses,CSNK1A1,969 nM
same,potency estimated from few doses,CSNK1E,1220 nM
same,potency estimated from few doses,CSNK1G1,2060 nM
same,potency estimated from few doses,CSNK1G3,1230 nM
same,potency estimated from few doses,DDX3X;DDX3Y,1220 nM
same,potency estimated from few doses,EPHB3,2330 nM
same,potency estimated from few doses,GRK6,1290 nM
same,potency estimated from few doses,HSP90B1,1070 nM
same,potency estimated from few doses,LYN,1320 nM
same,potency estimated from few doses,MAP2K1,1350 nM
same,potency estimated from few doses,MAP2K2,1430 nM
same,potency estimated from few doses,MAPK1,44.9 nM
same,potency estimated from few doses,MAPK3,77.8 nM
same,potency estimated from few doses,MCM5,1270 nM
same,potency estimated from few doses,MET,2320 nM
same,potency estimated from few doses,OPA1,802 nM
same,potency estimated from few doses,PHKG2,2480 nM
same,potency estimated from few doses,PI4KA,1380 nM
same,potency estimated from few doses,PI4KB,59.2 nM
same,potency estimated from few doses,PIK3CA,142 nM
same,potency estimated from few doses,PIK3CB,851 nM
same,potency estimated from few doses,PIM1,939 nM
same,potency estimated from few doses,PIM3,340 nM
same,potency estimated from few doses,PRKACA,1860 nM
same,potency estimated from few doses,PRKDC,723 nM
same,potency estimated from few doses,RAB14,655 nM
same,potency estimated from few doses,RAB5C,1330 nM
same,potency estimated from few doses,RPS6KA3,1540 nM
same,potency estimated from few doses,RPS6KA6,628 nM
same,potency estimated from few doses,SKIV2L2,1590 nM
same,potency estimated from few doses,SLC25A5,1450 nM
same,potency estimated from few doses,T10,952 nM
same,potency estimated from few doses,TBK1,1290 nM
same,potency estimated from few doses,TEC,1320 nM
same,potency estimated from few doses,ULK3,1530 nM
same,potency estimated from few doses,VDAC3,1380 nM
